Bioassay records: PubChem, several laboratories
Hits are enriched below; roughly 3.7% of the tested compounds scored in any of these assays.
NALP3 yeast inh – blocks the NALP3 inflammasome reconstituted in yeast | Yeast reconstituted NLRP3/ASC/caspase-1, beta-gal luminescence, 24 h | inhibition, % at 10 µM | hit rate 0.39% among 330,000 | AID 2825;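 active = inhibition of 50% or more; inactive = inhibition below 50%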;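 also: plate controls were induced DMSO wells for no effect and uninduced yeast grown without galactose for full effect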
tim10-1 inh – tim10-1 yeast growth inhibition | S. cerevisiae tim10-1 ts strain growth, BacTiter-Glo, 24 h | inhibition, % at 20 µM | hit rate 2.2% among 330,000;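 active = inhibition of at least 40%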;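 also: mutant grown at 25 °C; 0% = DMSO wells with yeast and 100% = wells holding no yeast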
TIM10 inh – inhibits growth of TIM10 yeast strain; S. cerevisiae TIM10 strain growth, BacTiter-Glo luminescence, 24 h; inhibition, % at 10 µM; hit rate 1.4% among 330,000;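 active = inhibition of 40% or more at the single tested concentration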;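 also: wild-type TIM10 isogenic control strain grown at permissive 25 °C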
PfHsp90 yeast 2 – inhibits growth of yeast expressing Plasmodium falciparum Hsp90; S. cerevisiae expressing PfHsp90, BacTiter-Glo ATP, 48 h; yeast lacking PDR1 and PDR3 efflux regulators; hit rate 0.32% among 310,000; AID 504621; inhibition, % at 9.4 µM;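 active = every replicate shows inhibition above about 80%, whatever the replicate mean, limit read from the data; inconclusive = mean inhibition reaches the set limit but some replicate falls short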;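 also: 0% = DMSO neutral controls and 100% = 20 µM radicicol positive controls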
tim23-1 inh – growth inhibitors of tim23-1 mutant yeast; S. cerevisiae tim23-1 growth, BacTiter-Glo luminescence, 24 h; inhibition, % at 20 µM; hit rate 1.3% among 330,000; AID 463212;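 active = growth inhibition of the mutant yeast at or above 50%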;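 also: temperature-sensitive mutant grown at 25 °C; plate controls were DMSO-treated mutant yeast for no effect and medium wells lacking yeast for full effect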
NALP3 yeast conf – NALP3 inhibition confirmation in yeast. AID 435006. hit rate 81% among 1,300. shares compounds with NALP3 yeast inh. yeast expressing human NALP3, luminescence. inhibition, % at 10 µM; in the data active = inhibition above about 48%
Casp1-ASC yeast – counter-screen for NALP3 inhibitors: yeast caspase-1-ASC. AID 488784. yeast expressing Caspase-1-ASC, luminescence counter screen. inhibition, % at 10 µM. shares compounds with NALP3 yeast inh. hit rate 66% among 1,000
NALP3 yeast rt – retest-confirmed inhibitor of NALP3 in yeast; shares compounds with NALP3 yeast inh; yeast expressing human NALP3, luminescence read-out; inhibition, % at 10 µM; hit rate 53% among 1,000
tim10-1 conf – tim10-1 yeast growth inhibition, confirmed; shares compounds with tim10-1 inh; S. cerevisiae tim10-1 ts strain growth, BacTiter-Glo, 24 h; inhibition, % at 20 µM; hit rate 56% among 7,400; AID 463213;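 active = inhibition of yeast growth at or above a set limit in either of two repeat tests at 20 µM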;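 also: tim10-1 mutant grown at permissive 25 °C to find synthetic lethal compounds; 0% = DMSO yeast wells and 100% = medium wells without yeast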
tim10 confirm – confirmation of TIM10 yeast growth inhibitors | shares compounds with TIM10 inh | S. cerevisiae tim10 strain growth, BacTiter-Glo luminescence, 24 h | inhibition, % at 10 µM | hit rate 63% among 4,600;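 active = inhibition of yeast growth at or above a set limit in either of two replicates at 10 µM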;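 also: this counterscreen used the strain with wild-type TIM10; 0% = yeast with DMSO and 100% = medium wells lacking yeast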
tim23-1 conf – confirmation of tim23-1 mutant yeast growth inhibitors | shares compounds with tim23-1 inh | S. cerevisiae tim23-1 growth, BacTiter-Glo luminescence, 24 h | inhibition, % at 20 µM | hit rate 83% among 4,400 | AID 463218;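 active = inhibition above about 39% in either of two replicate wells at 20 µM, limit read from the data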;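 also: temperature-sensitive tim23-1 mutant grown at 25 °C; 0% = DMSO wells with yeast and 100% = medium wells without yeast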
* hit, by the source's call; ? = inconclusive; . = no result given. Rule as the data show it, unless noted: active = inhibition above about 50%; inactive = the rest.

SMILES	NALP3 yeast inh	tim10-1 inh	TIM10 inh	PfHsp90 yeast 2	tim23-1 inh	NALP3 yeast conf	Casp1-ASC yeast	NALP3 yeast rt	tim23-1 conf	others
Cn1c(N2CCCC2)nc2c1c(=O)n(Cc1ccc(Cl)cc1)c(=O)n2C	74*	55*	56*	9	53*	33	.	.	60*	tim10-1 conf=40*;tim10 confirm=35*
O=C(Nc1ccccc1Cl)c1ccc(S(=O)(=O)NCC2CCCO2)cc1 (stereo not given)	21	2	-2	2	1	.	.	.	.
Cn1c(SCC(=O)Nc2ccccc2F)nnc1-c1cc2ccccc2o1	-4	6	-2	0	6	.	.	.	.
CCCn1c(SCC(N)=O)nc2c(c1=O)C1(CCCC1)Cc1ccccc1-2	3	21	20	-15	23	.	.	.	.
Clc1ccc(OCCn2cnc3ccccc32)c(Cl)c1	71*	24	7	-13	54*	62*	77*	63*	28
CCCCC(CC)CN=C(N)NC(N)=NCCCCCCN=C(N)NC(N)=NCC(CC)CCCC (stereo not given)	97*	96*	94*	110*	88*	95*	86*	94*	84*	tim10-1 conf=95*;tim10 confirm=96*
CCCOc1cc(N)ccc1C(=O)OCCN(CC)CC	7	-11	1	-7	-10	.	.	.	.
COc1cc(NC(=O)c2cccs2)c(OC)cc1NC(=O)Nc1ccc(F)cc1	-2	4	2	7	17	.	.	.	.
C/C(=N\Nc1ccc(C(=O)O)cc1)c1ccc(Br)cc1	12	0	8	-31	37	.	.	.	.
CCOc1c2ccoc2nc2c(OC)c(OC)ccc12	50*	27	34	31	61*	68*	48	44	65*
O=c1c(O)c(-c2cccs2)oc2ccccc12	67*	42*	65*	-57	15	87*	79*	73*	.	tim10-1 conf=35*;tim10 confirm=71*
Cc1ccc2c3c(cccc13)-c1ccccc1C2=O	2	4	15	33	17	.	.	.	.
O=C(CCc1ccc(Oc2cc([N+](=O)[O-])cc([N+](=O)[O-])c2)cc1)N1CCCCCC1	5	43*	45*	-21	51*	.	.	.	50*	tim10-1 conf=39*;tim10 confirm=42*
O=C(Nc1ccc(Cl)cc1)c1cccs1	60*	-5	37	-3	61*	77*	55*	65*	59*
Cc1c(NC(=O)COC(=O)Cc2ccc(F)cc2)c(=O)n(-c2ccccc2)n1C	7	-10	0	4	5	.	.	.	.
COc1ccccc1OCc1nc2ccccc2n1C	28	21	-1	-8	16	.	.	.	.
Cn1ncc2c(O/N=C(\N)c3ccc(C(C)(C)C)cc3)ncnc21	54*	27	79*	-34	55*	78*	82*	67*	24	tim10 confirm=84*
CC1CCN(c2ccc(-c3cccs3)nn2)CC1	52*	37	38	22	68*	79*	.	.	72*
CCOC(=O)C(=Cc1ccc(-n2cncn2)cc1)C(=O)OCC	50*	62*	67*	?	52*	61*	57*	40	71*	tim10-1 conf=52*;tim10 confirm=47*
COC(=O)c1c(NC(=O)c2cccc(S(=O)(=O)N3CCN(C)CC3)c2)sc(C)c1C	5	57*	28	.	55*	.	.	.	47*	tim10-1 conf=42*
Cc1ccc2nc(N3C(=O)CNC3=S)sc2c1	81*	22	29	9	64*	61*	87*	83*	66*
Cc1cc(C)c2cc(C#N)c(SCC(=O)NCc3ccco3)nc2c1	-9	22	10	-11	16	.	.	.	.
O=c1c2ccccc2nc(-c2ccc([N+](=O)[O-])cc2)n1O	58*	37	30	8	52*	74*	51*	58*	47*
Cc1[nH]n(-c2ccc([N+](=O)[O-])cc2)c(=O)c1C=NCCN1CCN(C(=O)c2ccc(F)cc2)CC1	19	36	15	-18	30	.	.	.	.
COC(=O)c1ccccc1NC(=O)NCc1ccncc1	25	6	2	4	8	.	.	.	.
SMILES	NALP3 yeast inh	tim10-1 inh	TIM10 inh	PfHsp90 yeast 2	tim23-1 inh	NALP3 yeast conf	Casp1-ASC yeast	NALP3 yeast rt	tim23-1 conf	others
N#CC(C#N)=C1C=CC=CN1/C(=C\c1ccco1)C(=O)c1ccccc1	.	.	.	30	.	.	.	.	.
CN1CCN(C(c2ccc(Br)cc2)c2cc(Cl)c3cccnc3c2O)CC1 (stereo not given)	57*	22	36	107*	66*	37	.	.	77*
COc1ccc(Cl)cc1C(=O)Nc1ccc(NC(=O)C(C)C)cc1	-4	53*	41*	2	53*	.	.	.	42*	tim10-1 conf=45*;tim10 confirm=36*
Oc1c(I)cc(I)c2cccnc12	65*	71*	53*	109*	69*	62*	26	24	56*	tim10-1 conf=65*;tim10 confirm=76*
O=C(N/N=C/C(Cl)=C\c1ccccc1)c1cnccn1	19	4	0	-6	9	.	.	.	.
O=C(NC(Nc1nc2ccc([N+](=O)[O-])cc2s1)(C(F)(F)F)C(F)(F)F)c1ccccc1Cl	74*	78*	66*	7	71*	94*	87*	94*	86*	tim10-1 conf=76*;tim10 confirm=68*
Cc1ccc(C)c(NC(=O)CCC(=O)NNC(=O)c2cccc([N+](=O)[O-])c2)c1	6	-6	-13	15	8	.	.	.	.
CC(=O)Oc1ccc(C(=O)Nc2cc(NC(=O)c3ccc(OC(C)=O)cc3)cc(C(=O)NC(C)(C)C)c2)cc1	-13	8	6	10	11	.	.	.	.
O=C(Nc1cccc(Br)c1)c1cc2ccccc2o1	64*	11	47*	-1	53*	62*	48	60*	62*	tim10 confirm=49*
CN(C)c1ccc(/C=C/c2c([N+](=O)[O-])c(=O)n(C)c(=O)n2C)cc1	-2	-8	-1	3	-6	.	.	.	.
O=C(O)c1cccc(S(=O)(=O)N2CCC(n3nnc4cc(C(F)(F)F)ccc43)CC2)c1	4	15	-7	6	17	.	.	.	.
O=C1C2CC3N1CCC31c3ccccc3-n3c1c2ccc3=O (stereo not given)	.	.	.	-6	.	.	.	.	.
Cc1[nH]c2ccccc2c1C(=O)/C=C\c1ccccc1Cl	53*	30	43*	9	47	-20	.	.	.	tim10 confirm=12
